# Bioassay records deposited in PubChem by several laboratories.
# A selection: hits, their analogues and other compounds. The true share with any hit is near 9.6%.
# Autophagy mod = autophagy modulation, high-content screen; MEF GFP-LC3 puncta imaging; test concentration mostly 10 µM; calls only at 10 µM (by protocol); AID 463193; 190,000 compounds, 0.98% hits;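 active = percentage of spot-positive cells more than 3 SD above its plate mean, without a fluorescence outlier flag or 80% toxicity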;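 also: spot-positive cell cutoff set from DMSO-treated cells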
# INS promoter inh = TRM-6 insulin promoter activity inhibition; inhibition, % at 2 µM; 130,000 compounds, 0.9% hits; TRM-6 cells (human fetal islet line), insulin promoter-eGFP reporter, imaging; reporter expression induced with tamoxifen;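 active = inhibition above the mean plus 3 SD, with well images judged a real hit on visual review, cut at about 60% in these data, passing the limit was not always enough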
# Insulin prom up = MIN6 insulin promoter up-regulation; AID 1625; 190,000 compounds, 0.3% hits; z-score at 5 µM; MIN6 insulin promoter-GFP reporter, high-content imaging; active compounds read high;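 active = z-score above 3 at 5 µM with at least 500 cells counted in the well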
# PTEN del growth = PTEN-deleted cell growth suppression. HCT116 PTEN-null viability, CellTiter-Glo, 60 h; active compounds read low. viability, % at 10 µM. 140,000 compounds, 1.2% hits;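 active = viability at or below a set limit, 4 SD under the median of all tested compounds, cut at about 3.7% in these data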;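 also: PTEN knockout HCT116 line with beta catenin targeted HCT116 as companion control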
# bCat KO growth = beta-catenin-lacking colon tumor cell growth suppression; HCT116 beta-catenin knockout viability, CellTiter-Glo, 60 h; active compounds read low; viability, % at 10 µM; 140,000 compounds, 1.5% hits;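 active = viability at or under a set limit, the compound median less 4 SD, cut at about 6% in these data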;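 also: 0% = Hyamine 1622 control at 20 µM and 100% = untreated cell control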
# L major viab = inhibitors of Leishmania major promastigote growth; Leishmania major promastigotes, resazurin fluorescence viability; inhibition, % at 10 µM; 200,000 compounds, 9% hits; AID 1063; in the data active = inhibition above about 50%;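 also: promastigotes grown with compound for 44 hours at 28 °C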
# * = called active by the depositor; i = inactive; ? = inconclusive; · = no result given; + = active, no number.
SMILES,Autophagy mod,INS promoter inh,Insulin prom up,PTEN del growth,bCat KO growth,L major viab
O=C(Nc1ccccc1N1CCOCC1)C1CCN(S(=O)(=O)c2ccccc2F)CC1,i,-30,0.76,97,93,56*
COc1ccccc1N(CC(=O)Nc1ccccc1C)S(C)(=O)=O,i,-8,·,103,93,-2
CC(O)c1cccc(NC(=O)CCC(=O)O)c1 (centres undefined),i,-3,0.11,109,106,-7
Cc1cccc(NC(=S)N2CCN(c3cc(C)ccc3C)CC2)c1,i,-3,-0.17,97,104,80*
O=S(=O)(c1ccc2ccccc2c1)N1CCN(S(=O)(=O)N2CCCCC2)CC1,i,37,·,97,89,-5
C=CCn1c(=N)n(CC(=O)c2cccc([N+](=O)[O-])c2)c2ccccc21,i,·,-0.47,·,·,25
N#Cc1c(-c2ccccc2)nc(SCC(=O)N(c2ccccc2)c2ccccc2)[nH]c1=O,i,·,0.06,99,95,-1
O=C1C=CC(O)(c2cc(=O)c3c(O)cc(O)cc3o2)C=C1,i,-224,?,1.3*,1.1*,70*
O=C1CCCC2=C1C(c1cccs1)n1nc(SCc3ccccc3F)nc1N2 (centres undefined),i,-50,·,66,73,91*
COc1ccc(N2C(=O)C(Cl)=C(Nc3ccccc3O)C2=O)cc1,i,-38,-0.41,78,77,98*
COc1cccc(C(=O)OCCN2CCOCC2)c1,i,·,-0.04,·,·,-4
CCOCCCNCC(=O)Nc1ccc(OC(F)(F)F)cc1,i,3,0.41,99,95,-5
COc1ccc(Nc2nc(N)nc(CCl)n2)cc1,·,·,-0.72,·,·,·
Cc1cc(C)n(-c2nc3c(c(=O)[nH]c(=O)n3C)n2CC(O)COc2ccc(Cl)cc2Cl)n1 (centres undefined),+,-40,0.09,22,25,-1
COc1cccc(OCc2nnc(SCC(=O)NCc3ccco3)n2CCc2ccccc2)c1,i,-79,-0.4,96,94,91*
O=[N+]([O-])c1ccc(C2Oc3ccccc3C3CC(c4ccccc4)=NN32)s1 (centres undefined),+,-79,0.69,2.1*,3.3*,99*
COc1cc(CNCc2ccccn2)ccc1OCc1cccc(Cl)c1,i,-25,·,52,43,99*
CC1=NN(c2ccc(C)cc2C)C(=O)C1C(c1cccc(O)c1)C1C(=O)N(c2ccc(C)cc2C)N=C1C (centres undefined),i,24,0.83,89,91,56*
NC(=S)N/N=C/c1ccc(C(F)(F)F)cc1,i,0,0.47,29,31,70*
C(=N\Nc1nc2ccccc2s1)/c1ccccn1,·,·,-1.9,·,·,·
O=C(CNC(=S)NC(=O)c1ccco1)c1ccccc1,i,-54,0.28,81,96,-2
COc1cc([N+](=O)[O-])ccc1-c1ccc(/C=N/NC(=O)c2ccccc2O)o1,·,·,-0.35,·,·,·
NC(=O)/C=C\C(=O)Nc1cccc(C(F)(F)F)c1,i,37,0.49,73,81,96*
CCCc1nn(C)c(C(=O)Nc2cccc3ccccc23)c1Cl,+,-33,-0.33,76,77,0
O=C(NCCCN1CCOCC1)c1sc2cc(F)ccc2c1Cl,i,27,-0.64,·,·,93*
SMILES,Autophagy mod,INS promoter inh,Insulin prom up,PTEN del growth,bCat KO growth,L major viab
O=C1NC(c2ccccc2)=C(c2ccc3ccccc3n2)C(c2ccc(F)cc2)N1 (centres undefined),i,37,-0.06,49,62,38
Cc1oc2c(CN3CCOCC3)c(O)ccc2c(=O)c1-c1ccc(Br)cc1,i,-3,0.43,100,103,99*
Cc1ccc(C(=O)Oc2cccnc2)cc1[N+](=O)[O-],i,-33,-0.02,100,92,-6
Nc1[nH]n2c(=O)cc(-c3ccccc3)nc2c1N=Nc1ccccc1,i,·,-0.17,8,3.7*,98*
O=C(Nc1ccc(C(=O)Oc2ccccc2)c(O)c1)c1ccco1,i,-32,0.94,60,71,55*
Cc1[nH]nc(N=Cc2c(O)n(C)c(=O)n(C)c2=O)c1-c1ccccc1,·,·,-0.25,·,·,·
Cc1ccc(C23CC4CC(CC(NC(=O)NCCN(C)C)(C4)C2)C3)cc1,i,-26,0.5,24,42,99*
CC(C)C(c1nnnn1C1CCCC1)N1CCOCC1 (centres undefined),i,-469,3*,98,92,0
CCc1c(-c2ccccc2)nc2sc3c(c2c1N)CCCC3,·,·,-0.18,·,·,·
COc1ccc(/C=N/OCC(=O)N2CC3(C)CC2CC(C)(C)C3)cc1OC (centres undefined),i,-84,0.09,95,90,65*
COc1ccccc1-c1nnc(NC(=O)c2ccc3c(c2)OCO3)s1,+,5,0.14,·,·,0
CC(C)(C)NCc1ccccc1OCc1cccs1,i,5,-0.21,80,90,82*
COc1ccc(-n2c(CNc3ccc(C)cc3)nnc2SCC(=O)Nc2nc(-c3ccccc3)cs2)cc1,i,·,-0.36,0.4*,0.8*,2
COc1ccccc1NC(=O)c1ccccc1C(=O)O,i,·,·,·,·,-6
Cc1cccn2c(=O)c3cc(C#N)c(=NC(=O)c4ccco4)n(Cc4ccco4)c3nc12,·,·,-0.34,·,·,·
COc1cccc(-n2nnc3c(=O)n(Cc4ccc(F)cc4)cnc32)c1,i,57,0.18,100,99,-3
COCCNC(=O)c1noc2c1CCc1cc(OC)ccc1-2,i,·,·,96,100,-10
CC(C)C(OC(=O)c1ccco1)C(=O)NCc1ccco1 (centres undefined),i,·,0.27,99,89,-4
Clc1ccc(CN2CCN(/N=C/c3ccco3)CC2)cc1,i,11,-0.11,·,·,-1
O=C(CCCOc1ccc(Cl)cc1Cl)Nc1ccncc1,i,39,0.98,81,69,99*
COc1ccc(NC(=O)Cc2ccccc2F)cn1,i,36,-1.7,·,·,0
CCCn1c(SCc2nc3ccccc3s2)n[nH]c1=O,i,-64,1.1,·,·,0
c1ccc(C(c2nnnn2Cc2ccco2)N2CCN(C3CCCC3)CC2)cc1 (centres undefined),i,·,0.29,85,90,24
